# Shiga toxin inh = Shiga toxin inhibition. Vero cells, Shiga toxin protein synthesis inhibition reporter. inhibition, % at 38.7 µM. 9.2% of 290,000 active; in the data active means inhibition mostly above about 28%, no sharp cut-off; inactive means mostly below about 43%; further: 0% is about no effect
# FMDV antiviral = blocks foot and mouth disease virus. Potency, µM (doses to about 57.9 µM), without a hit: at the highest dose activity change, negative = inhibition, actives largely listed as inhibitors. 1.2% of 410,000 active. FMDV antiviral cell-based qHTS; calls by dose curve; tested in HEK293T cells; further: read-out not given here; potency means the concentration at half of the fitted maximal effect; on the % scale 0 is the no-effect control and ±100 the full control effect; nearly all actives have a fitted effect of over 45% in size
# Cycloheximide cs = counter-screen hit for Shiga toxin inhibitors, cycloheximide | cell reporter, cycloheximide protein synthesis inhibition counterscreen | max response, % | 12% of 300,000 active; in the data active means max response mostly above about 13%, no sharp cut-off; inactive means mostly below about 14%; further: read at 38.3 µM for the half of the compounds with a filed dose; 0% is about no effect
# Sm TGR block = inhibitors of Schistosoma mansoni thioredoxin glutathione reductase | AID 485364 | Potency, µM (highest dose often 114 µM), inactives show at the top dose activity change, negative = inhibition, hits mostly inhibitors | Q962Y6 | purified TGR, DTNB reduction, TNB absorbance 405 nm | 3% of 360,000 active; active means well fitted inhibition curve with a large enough effect; inconclusive means small, poorly fitted or top-dose-only effect; inactive means no such curve, though single readings can be large or run the other way; further: potency means the concentration at half of the fitted maximal effect; on the % scale 0 is the no-effect control and ±100 the full control effect; nearly all actives have a fitted effect of over 60% in size
#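 TGR 20 nM + NADPH 100 uM (dispensed conc.), cpd preinc 15 min RT; start with NADPH (500 uM addition) then DTNB (15 mM addition). Kinetic TNB absorbance, 405 nm filter. Four-parameter Hill fit across titration.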
# The depositor's hits bear a star; u = inconclusive; x = no result shown. In the library only some 12% were active in any assay of this set; here they are far more common.
SMILES,Shiga toxin inh,FMDV antiviral,Cycloheximide cs,Sm TGR block
CC1SC(c2ccc(F)cc2)N(CCc2ccccc2)C1=O (stereo not given),42*,11%,24*,0%
COc1ccc(C(CNC(=O)C2CC2)N(C)C)cc1 (stereo not given),27*,16%,17*,-6%
COc1ccc(C/C(C)=N/NC(=S)Nc2ccccc2F)cc1,91*,58%,54*,7%
Cc1nn(C)cc1C(N)=O,-13,-11%,-2,0%
O=C1/C(=C/c2ccccc2Cl)SC(=S)N1CCC(=O)N1CCCCC1CCO (stereo not given),5,-12%,9,-2%
COC(=O)Cc1ccc2oc(-c3cccnc3)nc2c1,88*,50%,49*,1%
Cc1cccc(NC(=S)Nc2cccc(C(F)(F)F)c2)n1,-4,1%,-2,-7%
CCc1cccc(CC)c1-n1nnc2c(sc3nc(C)cc(C)c32)c1=O,x,u,x,4%
CCN(CC)CCNC(=O)C(=O)NCC(c1cccnc1)N1CCN(c2ccccc2)CC1 (stereo not given),x,-16%,x,-10%
COc1cc2c(cc1OC)C(COc1ccc3c(C)cc(=O)oc3c1)N(C(=O)c1ccc(C)c(C)c1)CC2 (stereo not given),x,-23%,x,7%
Cc1ccc(CNC(=O)CSCc2ccc(F)cc2)cc1,18,8%,7,-3%
COc1ccc(S(=O)(=O)N2CCC(c3nnnn3-c3ccccc3)CC2)cc1OC,x,25µM*,x,6%
Cc1c(C)n(CCc2ccccc2)c2ncnc(NCCO)c12,68*,45%,52*,-5%
O=c1c2ccccc2nnn1CSc1nnnn1-c1ccc(O)cc1,67*,13%,32*,u
CC(=O)Cc1nsc(NC(=O)c2ccc(COc3ccccc3C)o2)n1,-6,-20%,-4,-18%
CN1CCC(=O)N([C@H](CN=[N+]=[N-])c2ccccc2)CC1,20*,27%,23*,-28%
COC(=O)Cc1ccc(NC(=O)c2cccs2)cc1,82*,52%,49*,5%
Cc1ccc(C)c(OCC(=O)N2CCN(Cc3ccc4c(c3)OCO4)CC2)c1,-14,-20%,-5,56µM*
CC1CC=CC2C1C(=O)N(Cc1ccccc1)C2c1ccc(-c2ccc(N(C)C)cc2)cc1F (stereo not given),2,x,8,x
O=c1c(-c2ccc(F)cc2)nc2cnc(N3CCNCC3)nc2n1-c1ccccc1,x,3%,x,x
CCC(=O)Oc1ccc(NC(=O)CSCc2ccccc2)cc1,96*,63%,25*,9%
COc1ccc(-c2nc(CS(=O)CC(=O)N3CCOCC3)c(C)o2)cc1OC (stereo not given),-7,1%,-5,40µM*
CCN(CC)C(=O)c1cc(-c2ccc3c(c2)OCO3)on1,77*,24%,62*,-13%
Cc1cccc(S(=O)(=O)Nc2ccc(-c3cn4ccccc4n3)cc2)c1,18,-4%,13*,-1%
COc1ccc(CCNC(=O)c2ccc3c(c2)N(Cc2ccc(F)cc2)C(=O)c2ccccc2S3(=O)=O)cc1OC,x,-1%,x,-15%
SMILES,Shiga toxin inh,FMDV antiviral,Cycloheximide cs,Sm TGR block
O=S(=O)(Nc1cccc2cccnc12)c1ccccc1O,11,x,5,x
CCN(CC)Cc1c(O)ccc2cc(-c3nc4ccccc4n3C)c(=O)oc12,9,3%,11*,u
CN1C(=O)NC(=O)C2(Cc3ccccc3N3CCOCC32)C1=O (stereo not given),28,16%,-2,-4%
COc1cccc(NC(=O)CCc2nc(-c3cc(OC)c(OC)c(OC)c3)no2)c1,x,-24%,x,2%
Cc1ccc(S(=O)(=O)N2CCCCC2)cc1NC(=O)c1ccco1,x,-22%,x,x
O=C(COC(=O)/C=C/c1ccco1)NCc1ccccc1Cl,-12,16%,1,18µM*
Cc1cccc(C)c1NC(=O)Cn1nnc(S(=O)(=O)c2ccccc2)c1N,x,-10%,x,-2%
COC(=O)c1cnn2c3c(c(C)nc12)CCCC3,73*,46%,59*,6%
Cc1ccc(Cl)cc1-n1c(=O)cc(N2CCN(c3ccc(F)cc3)CC2)[nH]c1=O,x,-12%,x,-18%
Fc1ccc(/C=C\c2nccc3c2[nH]c2ccccc23)cc1,45,6%,13,x
Cc1cccc(C)c1-n1c(C)cc(/C=N\Nc2ccc([N+](=O)[O-])cn2)c1C,67*,-25%,28*,-34%
COc1ccc2cc(C(=O)OC(C)C)sc(=O)c2c1OC,30*,28%,14*,1%
COc1ccc(-c2nc(Cn3c(SCc4cccc(F)c4)nc4ccncc43)c(C)o2)cc1OC,8,-20%,12*,u
COc1ccccc1/C=C/C(=O)N1CCOCC1,-4,1%,-1,-5%
CC(=O)C1=C(C)NC(SCC(=O)c2ccc(F)cc2)=C(C#N)C1CC(C)C (stereo not given),88*,-14%,63*,u
O=c1c2c(nc3cc(-c4ccc(Br)cc4)[nH]n13)CCCC2,21,12%,7,16%
Nc1ccc(C(=O)Nc2cccc(NC(=O)c3ccc(N)cc3)c2)cc1,-2,17%,2,-3%
O=S(=O)(NCCc1csc2nc(-c3ccc(Cl)cc3)nn12)c1cccs1,x,0%,x,5%
N#Cc1ccc(Nc2ccccc2)c(N)c1,-9,-15%,4,0%
COC(=O)CN(C)C1CC(=O)N(c2ccc(Cl)cc2)C1=O (stereo not given),-9,-17%,-2,6.3µM*
O=C1CSC(=Nc2ccc(O)cc2)N1,-8,7%,-2,10%
CN(C)c1ccc(CNC(=O)c2cccc(NC(=O)N3CCSc4ncccc43)c2)cc1,x,u,x,-1%
COc1ccc(C/C(C)=N/NS(=O)(=O)c2ccc(Br)cc2)cc1,-2,21%,9,22µM*
Cc1ccc(CNc2ncnc3c2cnn3-c2ccc(Cl)cc2)cc1,x,u,x,-5%
COC(=O)Cc1ccc(NC(=O)c2ccccc2Br)cc1,50,33%,15*,2%
SMILES,Shiga toxin inh,FMDV antiviral,Cycloheximide cs,Sm TGR block
CCN(CC)CCCNC(=O)c1cc(-c2ccc3c(c2)OCO3)on1,26,0%,6,-8%
CNC(=S)Nc1ccc(Nc2ccccc2)cc1,26,36%,20*,-27%
Cc1ccc(S(=O)(=O)NC(=O)NC(C)Cc2ccccc2)cc1 (stereo not given),56,25%,20*,-2%
Cc1ccc(SCC(=O)NCc2ccc(F)cc2)cc1,-13,11%,-4,4%
O=C(Nc1ccc(C(F)(F)F)cc1)c1ccccc1Br,108*,35%,49*,1%
O=C1ON=C(c2ccc([N+](=O)[O-])cc2)/C1=C/c1ccccc1O,-6,u,-2,u
Nc1nonc1-n1nnc(C(=O)N/N=C/c2ccc(OCc3ccccc3F)cc2)c1CNc1ccccc1,18,-10%,17*,-3%
CCCCNC(=O)c1cc(-c2ccc3c(c2)OCO3)on1,57*,15%,38*,-23%
CC(C)NC(=O)c1cc(-c2ccc3c(c2)OCO3)on1,104*,31%,26*,-9%
Cc1ccc(C)c(OCC(=O)Nc2ccc3c(c2)OCO3)c1,42*,1%,48*,-4%
Cc1ccc(-c2nc3cc(Cl)ccc3o2)cc1,123*,-55%,46*,-6%
CC(=O)Nc1ccc(C(=O)OCc2ccc(Br)cc2)cc1,33,-8%,8,-7%
